# Reference: the supplement of paper PMC6522484
# ± gives the standard deviation of the averaged measurements.
# Assays:
# DLD1 [1] = assay: cell viability (CellTiter-Glo) relative to plate median (fraction of plate median); higher = more viable cells; details: 5 µM; treatment time 24 h; reporter: 7TFP
# Procedure, shortened: (§1)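 Signals from firefly luciferase or CellTiterGlo readouts were normalised well by well to the plate median using webcellHTS2, additively and with no log transformation. They came from colorectal cancer cell lines stably holding lentiviral TCF/Wnt firefly luciferase reporters (7TFP or TCF4/Wnt), treated with library compounds at a final 5 µM for 24 h. The mean of two independent replicates is given.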
# HCT116 = assay: as above; details: 5 µM; treatment time 24 h; reporter: TCF4/Wnt
# Procedure, shortened: as §1
# SW480 [2] = assay: as above; details: 5 µM; treatment time 24 h; reporter: 7TFP
# Procedure, shortened: as §1
# DLD1 [3] = assay: TCF/Wnt firefly luciferase reporter signal relative to plate median (fraction of plate median); higher = higher Wnt reporter signal; details: 5 µM; treatment time 24 h; reporter: 7TFP
# Procedure, shortened: as §1
# SW480 [4] = assay: as above; details: 5 µM; treatment time 24 h; reporter: 7TFP
# Procedure, shortened: as §1
compound,measurement,setting,value
CC(C)c1ncc(Cc2ccccc2)[nH]c1=O [Phevalin],cell viability,DLD1 [1],1.14 ± 0.22
same,cell viability,HCT116,1.07 ± 0.014
same,cell viability,SW480 [2],1.004 ± 0.0078
same,TCF/Wnt firefly luciferase reporter signal,DLD1 [3],0.982 ± 0.019
same,TCF/Wnt firefly luciferase reporter signal,SW480 [4],0.922 ± 0.12
CC1(C)C[C@@H]2C(=O)CC[C@H]3O[C@]3(C)CC[C@H]21,cell viability,DLD1 [1],1.09 ± 0.057
same,cell viability,HCT116,1.01 ± 0.073
same,cell viability,SW480 [2],1.02
same,TCF/Wnt firefly luciferase reporter signal,DLD1 [3],1.03 ± 0.047
same,TCF/Wnt firefly luciferase reporter signal,SW480 [4],0.985 ± 0.036
NC(=O)NCCC[C@H](N)C(=O)O,cell viability,DLD1 [1],1 ± 0.12
same,cell viability,HCT116,1 ± 0.051
same,cell viability,SW480 [2],1.015 ± 0.0071
same,TCF/Wnt firefly luciferase reporter signal,DLD1 [3],0.944 ± 0.043
same,TCF/Wnt firefly luciferase reporter signal,SW480 [4],0.864 ± 0.083
COc1cccc(OC)c1C(=O)N[C@@H]1C(=O)N2[C@@H]1SC(C)(C)[C@@H]2C(=O)O,cell viability,DLD1 [1],1.05 ± 0.071
same,cell viability,HCT116,1.17 ± 0.042
same,cell viability,SW480 [2],1.07 ± 0.035
same,TCF/Wnt firefly luciferase reporter signal,DLD1 [3],1.14 ± 0.21
same,TCF/Wnt firefly luciferase reporter signal,SW480 [4],1.06 ± 0.16
CC(=O)c1ccc[nH]1,cell viability,DLD1 [1],0.992 ± 0.04
same,cell viability,HCT116,1.03 ± 0.048
same,cell viability,SW480 [2],1.025 ± 0.0071
same,TCF/Wnt firefly luciferase reporter signal,DLD1 [3],0.87 ± 0.23
same,TCF/Wnt firefly luciferase reporter signal,SW480 [4],0.798 ± 0.14
CCCCC[C@H](CC(=O)O)C(=O)O,cell viability,DLD1 [1],0.996 ± 0.091
same,cell viability,HCT116,0.953 ± 0.095
same,cell viability,SW480 [2],0.974 ± 0.03
same,TCF/Wnt firefly luciferase reporter signal,DLD1 [3],1.15 ± 0.085
same,TCF/Wnt firefly luciferase reporter signal,SW480 [4],1.03 ± 0.021
NS(=O)(=O)c1cc2c(cc1Cl)NC(C1CC3C=CC1C3)NS2(=O)=O (stereo not given),cell viability,DLD1 [1],0.973 ± 0.052
same,cell viability,HCT116,0.962 ± 0.0071
same,cell viability,SW480 [2],0.983 ± 0.0042
same,TCF/Wnt firefly luciferase reporter signal,DLD1 [3],1.1 ± 0.035
same,TCF/Wnt firefly luciferase reporter signal,SW480 [4],0.879 ± 0.04
